Test results: PubChem BioAssay (NCATS)
Inconclusive results are not listed. Activity calls are given as the source filed them. Calls come from the whole dose curve; as a rule, active = well fitted curve in the direction sought with a large enough effect; inconclusive = small, poorly fitted or top-dose-only effect, or another doubt; inactive = no such curve, though single readings can be large; an effect the other way counts as inactive or inconclusive.

Experiments:
KB-3-1 = experiment: Cytotoxic Profiling of Annotated Libraries Using Quantitative High-Throughput Screening (AID 1296008); conditions: Five cell lines viability, CellTiter-Glo ATP luminescence, 48-72 h; max response: stronger effect = lower value; note: nearly all actives have a fitted effect of over 60% in size; for max response: % is set by controls: 0 for no effect and ±100 for the full control effect
Outline: (§1)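 Cells exposed to compounds for 48 or 72 hr at 37 degrees Celsius. Viability read as ATP-coupled luminescence with CellTiter-Glo after 10 min at room temperature.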

NIH3T3 [1] = experiment: as above; conditions: Five cell lines viability, CellTiter-Glo ATP luminescence, 48-72 h; max response: stronger effect = lower value
Outline: as §1

HACAT = experiment: qHTS assay to identify novel small-molecules to repurpose for Merkel cell carcinoma treatment (AID 1296009); conditions: MCC and control cell lines, CellTiter-Glo viability, 72 h; at 44.8 µM (top of the series) unless noted; note: nearly all actives have a fitted effect of over 60% in size
Outline: (§2)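 Cells were incubated with compound for 72 hr at 37 degree celsius before CellTiter-Glo addition. Luminescence was normalized with no-cell wells as full cytotoxicity and DMSO as baseline.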

HEK293T [2] = experiment: as above; conditions: MCC and control cell lines, CellTiter-Glo viability, 72 h; series mostly up to 44.8 µM
Outline: as §2

C33A = experiment: Primary qHTS to identify gynecologic anti-cancer compounds using libraries of approved drugs and bioactive compounds (AID 1345084); conditions: Gynecologic cancer cell panel viability, ATPlite luminescence, 48 h; series mostly up to 57.5 µM; note: % is set by controls: 0 for no effect and ±100 for the full control effect; nearly all actives have a fitted effect of over 55% in size
Outline: (§3)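 Cells, 1,000 per well, plated 16 h, then exposed 48 h at 37 C to compounds. Viability by ATPlite luminescence after 15 min at room temperature.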

CASKI = experiment: as above; conditions: Gynecologic cancer cell panel viability, ATPlite luminescence, 48 h; series mostly up to 57.5 µM
Outline: as §3

Es-2 = experiment: as above; conditions: Gynecologic cancer cell panel viability, ATPlite luminescence, 48 h; series mostly up to 57.5 µM
Outline: as §3

HeLa = experiment: as above; conditions: Gynecologic cancer cell panel viability, ATPlite luminescence, 48 h; series mostly up to 57.5 µM
Outline: as §3

Hek293T [3] = experiment: as above; conditions: Gynecologic cancer cell panel viability, ATPlite luminescence, 48 h, control line for the selectivity index; series mostly up to 57.5 µM
Outline: as §3

JEG-3 = experiment: as above; conditions: Gynecologic cancer cell panel viability, ATPlite luminescence, 48 h; series mostly up to 57.5 µM
Outline: as §3

OV90 = experiment: as above; conditions: Gynecologic cancer cell panel viability, ATPlite luminescence, 48 h; series mostly up to 57.5 µM
Outline: as §3

PA-1 = experiment: as above; conditions: Gynecologic cancer cell panel viability, ATPlite luminescence, 48 h; series mostly up to 57.5 µM
Outline: as §3

NIH3T3 [4] = experiment: qHTS assay to identify novel small-molecules to repurpose for Merkel cell carcinoma treatment (AID 1296009); conditions: MCC and control cell lines, CellTiter-Glo viability, 72 h; at 44.8 µM (top of the series) unless noted; note: nearly all actives have a fitted effect of over 60% in size
Outline: as §2

CAOV3 = experiment: Primary qHTS to identify gynecologic anti-cancer compounds using libraries of approved drugs and bioactive compounds (AID 1345084); conditions: Gynecologic cancer cell panel viability, ATPlite luminescence, 48 h; series mostly up to 57.5 µM; note: % is set by controls: 0 for no effect and ±100 for the full control effect; nearly all actives have a fitted effect of over 55% in size
Outline: as §3

Cc1c(N2C(=O)c3ccc(C(=O)O)cc3C2=O)c(=O)n(-c2ccccc2)n1C
inactive: outcome (KB-3-1) | outcome (NIH3T3 [1]) | outcome (HACAT) | Potency (HEK293T [2]) | Potency (C33A) | Potency (CASKI) | Potency (Es-2) | Potency (HeLa) | Potency (Hek293T [3]) | Potency (JEG-3) | Potency (OV90) | Potency (PA-1)

CC1=CC(=O)C[C@H]2[C@@H]1CC[C@@H](C)[C@]21CO[C@H](c2ccoc2)C1=O
inactive: max response (KB-3-1) -0.71% | max response (NIH3T3 [1]) -2.85% | outcome (HACAT) | Potency (HEK293T [2]) | Potency (C33A) | Potency (CASKI) | Potency (Es-2) | Potency (HeLa) | Potency (Hek293T [3]) | Potency (JEG-3) | Potency (OV90) | Potency (PA-1)

CC1=CCC2C(C)(CO)CCCC2(CO)C1CO (configuration not stated)
inactive: outcome (KB-3-1) | outcome (NIH3T3 [1]) | Potency (HEK293T [2]) | outcome (NIH3T3 [4]) | Potency (C33A) | Potency (CAOV3) | Potency (CASKI) | Potency (Es-2) | Potency (HeLa) | Potency (Hek293T [3]) | Potency (JEG-3) | Potency (OV90) | Potency (PA-1)

CCOC(=O)c1ccnc(CNCC(=O)N(CC)CCN(C)C)c1
inactive: max response (KB-3-1) 5.64% | outcome (NIH3T3 [1]) | outcome (HACAT) | Potency (HEK293T [2]) | Potency (C33A) | Potency (CASKI) | Potency (Es-2) | Potency (HeLa) | Potency (Hek293T [3]) | Potency (JEG-3) | Potency (OV90) | Potency (PA-1)

O=C(O)c1cc(O)c2cccc(O)c2c1O[C@@H]1O[C@H](CO)[C@@H](O)[C@H](O)[C@H]1O
inactive: max response (KB-3-1) 4.95% | outcome (NIH3T3 [1]) | Potency (HEK293T [2]) | outcome (NIH3T3 [4]) | Potency (C33A) | Potency (CAOV3) | Potency (CASKI) | Potency (Es-2) | Potency (HeLa) | Potency (Hek293T [3]) | Potency (JEG-3) | Potency (OV90) | Potency (PA-1)

Cn1c(=O)cc(N2CCCC(N)C2)n(Cc2ccccc2C#N)c1=O (configuration not stated)
inactive: max response (KB-3-1) 8.99% | outcome (NIH3T3 [1]) | Potency (HEK293T [2]) | outcome (NIH3T3 [4]) | Potency (C33A) | Potency (CAOV3) | Potency (CASKI) | Potency (Es-2) | Potency (HeLa) | Potency (Hek293T [3]) | Potency (JEG-3) | Potency (OV90) | Potency (PA-1)

COc1cc([C@@H]2Oc3c(OC)cc(CCCO)cc3[C@@H]2CO[C@@H]2O[C@H](CO)[C@@H](O)[C@H](O)[C@H]2O)ccc1O
inactive: max response (KB-3-1) 9.39% | outcome (NIH3T3 [1]) | Potency (HEK293T [2]) | outcome (NIH3T3 [4]) inactive [at 17.4 µM] | Potency (C33A) | Potency (CAOV3) | Potency (CASKI) | Potency (Es-2) | Potency (HeLa) | Potency (Hek293T [3]) | Potency (JEG-3) | Potency (OV90) | Potency (PA-1)

C[C@@H]1O[C@@H](O[C@H]2[C@H](OC(=O)C34CCC5(C)C(=CCC6C7(C)CC(O)C(O[C@@H]8O[C@H](C(=O)O)[C@@H](O)[C@H](O)[C@H]8O)C(C)(C(=O)O)C7CCC65C)C3CC(C)(C)CC4O)O[C@H](C)[C@@H](O)[C@@H]2O)[C@H](O)[C@@H](O[C@@H]2OC[C@](O)(CO)[C@H]2O[C@@H]2O[C@H](CO)[C@@H](O)[C@H](O)[C@H]2O)[C@H]1O (some centres not stated)
inactive: outcome (KB-3-1) | outcome (NIH3T3 [1]) | outcome (HEK293T [2]) inactive [at 9.27 µM] | outcome (NIH3T3 [4]) inactive [at 9.27 µM] | activity change, negative = cytotoxicity (C33A) -3.41% [at 6.55 µM] | activity change, negative = cytotoxicity (CAOV3) 7.58% [at 6.55 µM] | activity change, negative = cytotoxicity (CASKI) 3.56% [at 6.55 µM] | activity change, negative = cytotoxicity (Es-2) -1.29% [at 6.55 µM] | activity change, negative = cytotoxicity (HeLa) -4.39% [at 6.55 µM] | activity change, negative = cytotoxicity (Hek293T [3]) 5.55% [at 6.55 µM] | activity change, negative = cytotoxicity (JEG-3) 16.4% [at 6.55 µM] | activity change, negative = cytotoxicity (OV90) -2.48% [at 6.55 µM] | activity change, negative = cytotoxicity (PA-1) 9.01% [at 6.55 µM]

COC(=O)c1cc(CN2CCN(C(=N)N)CC2)cc(C(=O)N2CCN(C(=O)c3ccc(C(=N)N)cc3)CC2)c1
inactive: max response (KB-3-1) 2.44% | outcome (NIH3T3 [1]) | Potency (HEK293T [2]) | outcome (NIH3T3 [4]) | Potency (C33A) | Potency (CAOV3) | Potency (CASKI) | Potency (Es-2) | Potency (HeLa) | Potency (Hek293T [3]) | Potency (JEG-3) | Potency (OV90) | Potency (PA-1)

CC1(CO)CC[C@]2(C(=O)O[C@@H]3O[C@H](CO)[C@@H](O)[C@H](O)[C@H]3O)CC[C@]3(C)C(=CCC4[C@@]5(C)CC[C@H](O[C@@H]6O[C@H](C(=O)O)[C@@H](O)[C@H](O)[C@H]6O)C(C)(C)C5CC[C@]43C)C2C1 (some centres not stated)
inactive: outcome (KB-3-1) | outcome (NIH3T3 [1]) | outcome (HEK293T [2]) inactive [at 9.27 µM] | outcome (NIH3T3 [4]) inactive [at 9.27 µM] | activity change, negative = cytotoxicity (C33A) 12.6% [at 11.6 µM] | activity change, negative = cytotoxicity (CAOV3) 12.9% [at 11.6 µM] | activity change, negative = cytotoxicity (CASKI) -3.81% [at 11.6 µM] | activity change, negative = cytotoxicity (Es-2) 8.61% [at 11.6 µM] | activity change, negative = cytotoxicity (HeLa) 8.66% [at 11.6 µM] | activity change, negative = cytotoxicity (Hek293T [3]) 11.3% [at 11.6 µM] | activity change, negative = cytotoxicity (JEG-3) 10.8% [at 11.6 µM] | activity change, negative = cytotoxicity (OV90) 2.36% [at 11.6 µM] | activity change, negative = cytotoxicity (PA-1) 28.3% [at 11.6 µM]
